In the library only some 1.5% were active in any assay of this set; here they are far more common.
TMEM16A act – mouse TMEM16A channel activation, primary screen | HEK293 TMEM16A/YFP-H148Q/I152L, iodide quench fluorescence; active compounds read low | Q8BHY3 | actives 0.3% (n = 340,000) | B-score at 10 µM;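 active = fluorescence-ratio B-score plate-corrected deviation score at least 3 library SD below zero, with starting fluorescence score within 5 deviations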;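 note: channel opened by trigger with iodide after compound preincubation; score built on the fluorescence ratio of max minus min over baseline; more negative score means more quench and so TMEM16A activation or potentiation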
ANO1 block – mouse TMEM16A channel inhibition, primary screen | Q8BHY3 | actives 1.2% (n = 310,000) | normalized B-score (activity score, 25-100; higher = stronger inhibition) at 10 µM | AID 588511 | HEK293 TMEM16A/YFP iodide influx fluorescence, ionomycin;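 active = ratio plate-corrected score three or more library SD toward inhibition, starting fluorescence score within five deviations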;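 note: score derived from kinetic fluorescence span divided by baseline fluorescence per well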
iPSC survival up – increases survival of single human iPS cells | survival enhancement, % at 20 µM | AID 602274 | hiPSC single-cell survival, ATPlite luminescence; 100% = ROCK inhibitor wells, 0% = DMSO | actives 0.044% (n = 360,000); in the data active = survival enhancement above about 18%;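 note: cells exposed to compounds for 16 hours before the ATP read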
DAGLB inhibitor – diacylglycerol lipase beta (human) inhibition; HEK293T DAGLB membrane lysate, EnzChek fluorogenic substrate; AID 504411; inhibition, % at 5.17 µM; actives 0.059% (n = 340,000); Q8NCG7; in the data active = inhibition above about 34%
ABCB6 inh MLPCN – blocks the human ABCB6 transporter. Q9NP58. K562-ABCB6 porphyrin accumulation, flow cytometry, 1 h; active compounds read low. fluorescence ratio to DMSO, % at 10 µM. actives 0.19% (n = 360,000);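 active = fluorescence ratio to DMSO below 75%, the collection mean minus 3 SD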;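 note: signal is porphyrin accumulated inside mitochondria; lower ratio means ABCB6 inhibition with less porphyrin fluorescence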
Target sequence (Q9NP58 whole entry, looked up): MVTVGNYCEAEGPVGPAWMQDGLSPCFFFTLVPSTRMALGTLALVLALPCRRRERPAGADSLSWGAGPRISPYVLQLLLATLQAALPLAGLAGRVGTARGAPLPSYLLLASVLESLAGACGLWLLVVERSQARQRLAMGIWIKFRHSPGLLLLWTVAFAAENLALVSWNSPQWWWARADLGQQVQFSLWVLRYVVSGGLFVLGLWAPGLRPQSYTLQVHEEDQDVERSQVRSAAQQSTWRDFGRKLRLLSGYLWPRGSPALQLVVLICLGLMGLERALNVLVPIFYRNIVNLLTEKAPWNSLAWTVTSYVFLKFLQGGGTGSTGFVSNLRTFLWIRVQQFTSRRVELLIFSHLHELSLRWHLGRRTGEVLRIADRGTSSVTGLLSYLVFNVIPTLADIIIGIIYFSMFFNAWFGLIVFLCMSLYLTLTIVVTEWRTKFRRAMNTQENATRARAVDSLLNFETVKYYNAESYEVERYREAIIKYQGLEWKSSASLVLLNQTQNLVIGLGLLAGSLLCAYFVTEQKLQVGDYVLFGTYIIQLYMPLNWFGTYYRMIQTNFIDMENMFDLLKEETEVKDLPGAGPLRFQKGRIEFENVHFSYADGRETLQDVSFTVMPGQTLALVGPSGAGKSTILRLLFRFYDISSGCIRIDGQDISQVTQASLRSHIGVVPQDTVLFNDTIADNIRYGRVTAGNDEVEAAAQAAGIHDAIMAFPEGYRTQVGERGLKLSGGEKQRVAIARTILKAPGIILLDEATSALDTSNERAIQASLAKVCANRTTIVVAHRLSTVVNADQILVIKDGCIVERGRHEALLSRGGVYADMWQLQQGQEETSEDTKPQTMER
TMEM16A reconf – TMEM16A (mouse) chloride channel inhibition, re-confirmation. inhibition, % at 10 µM. shares compounds with ANO1 block. HEK293 TMEM16A/YFP-H148Q, iodide quench fluorescence; ionomycin added to raise cell calcium. actives 39% (n = 2,300);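 active = mean duplicate percent inhibition, scaled so buffer wells are 0 and the reference blocker 100, over three buffer SD above buffer mean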
TMEM16A Ca cntr – counter-screen for TMEM16A inhibitors: effect on calcium mobilization; shares compounds with ANO1 block; TMEM16A/YFP HEK293, Fluo4 calcium mobilization; calcium response (% of ionomycin), % at 10 µM; actives 2% (n = 2,300); AID 652231;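 active = duplicate-averaged calcium signal over 20% of the ionomycin maximum, relative to buffer baseline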;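 note: each well's signal is peak minus trough fluorescence divided by its pre-addition baseline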
Parental YFP cnt – counter-screen for TMEM16A inhibitors: effect in parental YFP-HEK293 cells; shares compounds with ANO1 block; iodide YFP quench, ionomycin; YFP ratio F(max-min)/F0 at 10 µM; 2,300 tested, under 10 active; AID 652233;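 active = yellow fluorescent protein signal ratio exceeding the buffer control mean by over 5 SD of those controls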;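 note: ratio is mean of duplicate wells from kinetic YFP trace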
ClC-1 rat inh – rat ClC-1 inhibition, TMEM16A specificity screen; CHO ClC-1-YFP, iodide influx fluorescence quench; iodide control reads 0, buffer control 100; 2,300 tested, under 10 active; shares compounds with ANO1 block; ratio percent, % at 10 µM;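 active = duplicate-mean ratio percent above the mean of iodide-only control wells, which defines zero, plus 5 of their SD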;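 note: higher percent means stronger block of ClC-1 iodide influx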
Numbers stand for hits; - = inactive; . = no result shown.

SMILES | TMEM16A act | ANO1 block | iPSC survival up | DAGLB inhibitor | ABCB6 inh MLPCN | TMEM16A reconf | TMEM16A Ca cntr | Parental YFP cnt | ClC-1 rat inh
O=[N+]([O-])c1ccc(Cl)c(S(=O)(=O)Nc2cccc(S(=O)(=O)NC3=NCCC3)c2)c1 | - | . | - | - | - | . | . | . | .
CC(C)N(Cc1ccccc1)C(=O)COC(=O)C1CCN(c2ccc(C(F)(F)F)cn2)CC1 | - | . | - | - | - | . | . | . | .
C/C(O)=c1/ccc2cccc3nc(C)nc1c23 | - | - | - | - | - | - | 102% | - | -
CCc1nc2c(OCc3ccc(OC(F)F)cc3)cccn2c1N(C)C(=O)c1cccs1 | . | . | - | . | - | . | . | . | .
O=[N+]([O-])c1ccc(N2N=C(c3ccco3)CC2c2ccccc2)cc1 (stereo unspecified) | - | - | - | - | - | 27% | - | - | -
COc1ccc(N2C(=O)C3CCCN3C2c2cccc(OC)c2OC)cc1 (stereo unspecified) | - | 25 | - | - | - | - | - | - | -
OC(COc1ccc2ccccc2c1Br)Cn1ccnc1 (stereo unspecified) | - | 25 | - | - | - | - | - | - | -
C[C@H](CO)N1C[C@H](C)[C@@H](CN(C)C(=O)NC2CCCCC2)Oc2ccc(NS(=O)(=O)c3ccccc3)cc2C1=O | - | . | - | - | - | . | . | . | .
CCC(=O)N1CCc2cc(Br)cc(S(=O)(=O)N3CCC(C(=O)NC(C)C)CC3)c21 | - | - | - | - | - | . | . | . | .
NC(=O)c1ccsc1NC(=O)COC(=O)Cc1cccc2ccccc12 | - | 25 | - | - | . | 45% | - | - | -
Cc1cc(C(C)(C)C)ccc1OCCCCN1CCCC1 | - | - | - | - | - | . | . | . | .
CCOC(=O)c1sc(NC(=O)c2ccncc2)c(C#N)c1C | - | 25 | - | - | - | 35% | - | - | -
CCn1c(SCC(=O)N2CCC(C)CC2)nc2c(c1=O)SCC2 | - | - | - | - | - | . | . | . | .
O=C(CSc1nc2ccccc2c(=O)n1CC1CCCO1)NCC1CCCO1 (stereo unspecified) | - | 100 | - | - | - | - | - | - | -
Cc1cc(Nc2nc3ccccc3[nH]c2=O)n(-c2ccccc2)n1 | - | - | - | - | - | . | . | . | .
CCOc1ccc(NC(=O)/C(C=Nc2ccccc2)=C(\C)O)cc1 | - | - | - | - | - | . | . | . | .
CCN(CC)CCNC(=O)CS(=O)Cc1nc(-c2ccc(C)cc2)oc1C (stereo unspecified) | - | - | - | - | - | - | - | - | -
CCC(C)n1c(C)nc2c(c1=O)c1nc3ccccc3nc1n2CCC1=CCCCC1 (stereo unspecified) | - | 25 | - | - | - | 22% | - | - | -
CCS(=O)(=O)Nc1ccc(C2=NN(S(=O)(=O)CC)C(c3cccs3)C2)cc1 (stereo unspecified) | - | - | - | - | - | . | . | . | .
COC(=O)c1ccc(CSc2nc(C(F)(F)F)c3c(c2C#N)CCC3)o1 | - | 100 | - | - | - | - | - | - | -
Nc1c(C(=O)N/N=C/c2cccnc2)oc2nc(-c3ccco3)cc(-c3ccco3)c12 | - | - | - | . | - | . | . | . | .
Cc1cccc(Cn2c(Sc3nc(C)cs3)nc3c2c(=O)[nH]c(=O)n3C)c1 | - | 100 | - | - | - | - | - | - | -
COc1ccc(N2CCN(C(=O)CSc3nnc4nc(C)cc(C)n34)CC2)cc1 | - | 25 | - | - | - | - | - | - | -
COC(=O)c1c(NC(=O)c2ccc(OC(C)C)cc2)sc2c1CC(C)(C)NC2(C)C | - | 100 | - | - | - | - | - | - | -
CCC1=NN(C(=O)Cc2ccc(OC)cc2)C(O)(C(F)(F)F)C1 (stereo unspecified) | - | - | - | - | - | . | . | . | .
SMILES | TMEM16A act | ANO1 block | iPSC survival up | DAGLB inhibitor | ABCB6 inh MLPCN | TMEM16A reconf | TMEM16A Ca cntr | Parental YFP cnt | ClC-1 rat inh
CCOC(=O)c1ccccc1NC(=O)COC(=O)c1ccc(OCC(=O)N2CCOCC2)c(OCC)c1 | - | . | - | - | - | . | . | . | .
CC(C)CSc1nc(N2CCOCC2)c2c(c1C#N)CC(C)(C)SC2 | - | - | - | - | - | 22% | - | - | -
O=C(O)c1cc(-c2c[nH]c3ccccc23)nc2ccc3ccccc3c12 | - | - | - | - | - | . | . | . | .
C#CCN(Cc1ccco1)C(=O)c1ccc(OC2CCN(Cc3ccccn3)CC2)cc1 | - | - | - | - | - | . | . | . | .
NS(=O)(=O)c1ccc(NC(=O)COC(=O)c2ccc(S(=O)(=O)N3CCOCC3)cc2)cc1 | - | . | - | - | - | . | . | . | .
Cc1ccc(S(=O)(=O)CC(=O)Nc2ncc([N+](=O)[O-])s2)cc1 | - | 25 | - | - | - | 38% | - | - | -
O=C(N/N=C/c1c[nH]c2ccccc12)C1CC1(c1ccccc1)c1ccccc1 (stereo unspecified) | - | - | - | - | - | . | . | . | .
COC(=O)[C@H]1C[C@H](OC(=O)NCc2ccccc2F)[C@@]2(O)CN(S(=O)(=O)c3ccc(C)cc3)CC2[C@H]1C(=O)OC (stereo partly specified) | . | . | - | - | - | . | . | . | .
COc1ccc2cc([C@H](C)C(=O)N(C)Cc3ccccc3N3CCCC3)ccc2c1 | - | - | - | - | - | 22% | - | - | -
CCOC(=O)c1ccccc1NC(=O)c1nc2nccc(C)n2n1 | - | 25 | - | - | - | - | - | - | -
CCN(C(=O)C1CCCN(c2ncnc3c2nc2n3CCCCC2)C1)c1cccc(Cl)c1 (stereo unspecified) | - | 25 | - | - | - | - | - | - | -
CCC(=O)c1ccc(OCC(=O)OCC(=O)N2c3ccccc3NC(=O)C2(C)C)cc1 | - | - | - | - | - | . | . | . | .
CN1/C(=C\C(=O)CN2C(=O)NC3(CCCCCC3)C2=O)C(C)(C)c2ccccc21 | - | - | - | - | - | - | - | - | -
COc1ccc(NC(=O)c2ccc(Cl)cc2)c[n+]1[O-] | - | - | - | - | - | . | . | . | .
O=C(O)c1ccc(-c2nc(-c3ccccc3)c(-c3cccs3)[nH]2)cc1 | - | - | - | - | - | . | . | . | .
CCN(Cc1ccncc1)Cc1cn(C)nc1-c1ccc(Oc2ccccc2)cc1 | - | 100 | - | - | - | - | - | - | -
Cc1ccc(-n2c(SCc3ccc([N+](=O)[O-])cc3)nc3ccccc3c2=O)cc1 | - | 25 | - | - | - | - | - | - | -
CCOC(=O)[C@]12Cc3c(cc(OC)c(OC)c3OC)[C@H]1N(Cc1ccccc1)C(=O)c1cc(OC)ccc12 | . | . | - | . | - | . | . | . | .

Screens as filed in PubChem BioAssay.
